# High-throughput results (PubChem BioAssay)
# This is a sample that favours compounds with a hit; in the whole collection about 5.3% have one here.
# BAZ2B inh – blocks human BAZ2B; AID 504333; Potency, µM (doses to about 114 µM), without a hit: at the top dose activity change, negative = inhibition, most hits filed as inhibitors; Q9UIF8; actives 4.4% (n = 360,000); AlphaScreen BAZ2B-H3K14Ac peptide displacement; note: potency is the fitted concentration of half-maximal effect; % is set by controls: 0 for no effect and ±100 for the full control effect; nearly all actives have a fitted effect of over 60% in size
#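 BAZ2B 50 nM plus b-H3(5-23)K14Ac 50 nM, PBS pH 7.4/0.01% Tween-20, 30 min RT; compound added (max 110 uM), 30 min RT; streptavidin donor/Ni-chelate acceptor beads 10 ug/mL final, 20 min dark; AlphaScreen read.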
# HP1b chromo inh – inhibitors of HP1-beta chromodomain binding to methylated histone tails; P83916; AlphaScreen HP1-beta / biotin-H3K9me3 peptide binding; Potency, µM (titrated, usually from 114 µM), inactives show at the highest dose activity change, negative = inhibition, hits mostly inhibitors; actives 0.56% (n = 390,000); AID 540317; note: potency is the fitted concentration of half-maximal effect; nearly all actives have a fitted effect of over 70% in size
#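 AlphaScreen: HP1-beta (50 nM) preformed 30 min with biotin-H3(1-18)K9me3 peptide (50 nM) in PBS pH 7.4, 0.01% Tween-20. Compound added for 30 min at RT, then streptavidin donor/nickel chelate acceptor beads (10 ug/mL) for 30 min.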
# Six1-Eya2 blk – Six1/Eya2 interaction inhibition. AlphaScreen GST-Six1/His-Eya2 binding, biochemical; stronger effect = lower value. actives 0.56% (n = 360,000). Q15475+O00167. activity change, % (test concentration not listed). AID 651725; in the data active = activity change below about -65%; inconclusive = mostly about -30% to -63%; note: % is set by controls: 0 for no effect and ±100 for the full control effect
#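 Six1/Eya2 binding was read as AlphaScreen signal after compounds were pinned into GST-Six1 plus His-tagged Eya2 (5X stock 250/500 nM) in pH 8.0 Tris/NaCl/TCEP buffer, beads added, then incubated 1 h, 37 C, dark.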
# JMJD2A Tudor inh – JMJD2A Tudor domain (human) inhibition. AlphaScreen JMJD2A-Tudor / H3K4me3 peptide binding. actives 4.4% (n = 390,000). Potency, µM (top dose mostly 114 µM), without a hit: at the highest dose activity change, negative = inhibition, actives largely listed as inhibitors. O75164; note: potency is the fitted concentration of half-maximal effect; % is set by controls: 0 for no effect and ±100 for the full control effect; nearly all actives have a fitted effect of over 50% in size
# Target sequence (O75164 whole entry, looked up, the tested form may be a part): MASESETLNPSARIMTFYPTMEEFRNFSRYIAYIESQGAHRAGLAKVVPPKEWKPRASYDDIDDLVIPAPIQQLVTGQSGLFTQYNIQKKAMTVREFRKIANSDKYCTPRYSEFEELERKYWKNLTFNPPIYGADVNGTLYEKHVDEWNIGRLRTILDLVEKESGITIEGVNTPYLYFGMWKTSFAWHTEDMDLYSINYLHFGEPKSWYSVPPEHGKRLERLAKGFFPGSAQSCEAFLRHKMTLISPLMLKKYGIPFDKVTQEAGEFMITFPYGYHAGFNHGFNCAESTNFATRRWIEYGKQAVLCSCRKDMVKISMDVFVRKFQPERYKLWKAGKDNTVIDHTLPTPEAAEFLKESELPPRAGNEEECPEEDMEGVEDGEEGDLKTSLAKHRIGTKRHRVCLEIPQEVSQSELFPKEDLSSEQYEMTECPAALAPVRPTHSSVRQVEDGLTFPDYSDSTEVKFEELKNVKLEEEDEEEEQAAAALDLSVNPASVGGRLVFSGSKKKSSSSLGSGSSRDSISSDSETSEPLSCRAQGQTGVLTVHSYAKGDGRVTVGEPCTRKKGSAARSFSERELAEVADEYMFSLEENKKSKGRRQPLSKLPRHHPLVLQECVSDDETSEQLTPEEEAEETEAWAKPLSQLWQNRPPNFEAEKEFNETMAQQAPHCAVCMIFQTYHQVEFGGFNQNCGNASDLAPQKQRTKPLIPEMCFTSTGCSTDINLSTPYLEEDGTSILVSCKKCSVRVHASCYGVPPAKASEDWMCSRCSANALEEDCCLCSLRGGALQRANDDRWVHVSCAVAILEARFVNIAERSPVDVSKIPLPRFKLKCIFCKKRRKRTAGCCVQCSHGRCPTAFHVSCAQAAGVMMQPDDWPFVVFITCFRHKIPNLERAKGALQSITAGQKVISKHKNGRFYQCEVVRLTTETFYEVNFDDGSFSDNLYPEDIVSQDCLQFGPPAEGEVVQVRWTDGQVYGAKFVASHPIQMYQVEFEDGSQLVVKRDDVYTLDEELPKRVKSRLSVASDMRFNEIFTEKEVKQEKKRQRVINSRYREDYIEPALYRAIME
# TDP1 block – blocks human tyrosyl-DNA phosphodiesterase 1 | Q9NUW8 | recombinant TDP1, AlphaScreen DNA substrate cleavage | Potency, µM (series often up to 130 µM), without a hit: at the highest dose activity change, negative = inhibition, most hits filed as inhibitors | actives 0.28% (n = 350,000); note: potency is the fitted concentration of half-maximal effect; % is set by controls: 0 for no effect and ±100 for the full control effect; nearly all actives have a fitted effect of over 40% in size
#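 Enzyme-compound mixtures sat 15 min at room temperature, followed by a 5 min reaction with 15 nM final substrate and 10 min with AlphaScreen beads. Recombinant human Tdp1 was used at 1 nM final.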
# CtBP-E1A inh – CtBP/E1A binding inhibition; AlphaScreen GST-E1A/His-CtBP binding, 1536-well; stronger effect = lower value; activity change, % (no concentration beside the values); actives 0.49% (n = 340,000); in the data active = activity change below about -65%; inconclusive = mostly about -30% to -63%; note: % is set by controls: 0 for no effect and ±100 for the full control effect
#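 Homogeneous bead-based format: GST-tagged E1A captured on glutathione donor beads, His-tagged CtBP on nickel acceptor beads; compounds precede bead addition by 2 h at 37 °C.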
# Active calls of the source: *; ? = inconclusive; nt = no result shown; ! = a repeat was not active; [ ] = another dose, or the depositor's remark. Unless noted, calls come from the whole dose curve; as a rule, active = well fitted inhibition curve with a large enough effect; inconclusive = small, poorly fitted or top-dose-only effect; inactive = no such curve, though single readings can be large or run the other way.
SMILES,BAZ2B inh,HP1b chromo inh,Six1-Eya2 blk,JMJD2A Tudor inh,TDP1 block,CtBP-E1A inh
Clc1ccc(COC(Cn2ccnc2)c2ccc(Cl)cc2Cl)cc1 (stereo unspecified),25µM*,-20%,0,?,11%,-12
CN1C(=O)C(C2c3ccccc3C(=O)N2Cc2ccc([N+](=O)[O-])cc2)C(=O)N(C)C1=O (stereo unspecified),-11%,56%,16,-25%,-3%,27
CN1C(=O)C(C2c3ccccc3C(=O)N2Cc2ccccc2)C(=O)N(C)C1=O (stereo unspecified),79µM*,17%,10,-29%,0%,11
COC(=O)[C@]1(C)CC[C@@]2(C)CC[C@@]3(C)C4=CC=C5C(=CC(=O)C(O)=C5C)[C@@]4(C)CC[C@@]3(C)C2C1 (stereo partly specified),nt,nt,nt,nt,9%[12.3 µM],nt
COc1ccc(OCc2n[nH]c(=S)n2Cc2ccco2)cc1,?,?,5,?,6%,-5
CC(=O)C1CCC2C3CCC4CC(C)(O)CCC4(C)C3CCC12C (stereo unspecified),nt,nt,nt,nt,8%,nt
COc1cccc([C@@]2(O)CCCCC2CN(C)C)c1 (stereo partly specified),nt,nt,nt,nt,8%,nt
CC(Cl)(Cl)Cl,nt,nt,nt,nt,7%,nt
Cc1ccc2c(c1)C1(CCN(CCc3nc(-c4ccccc4)oc3C)CC1)OC(=O)N2,nt,nt,nt,nt,20%,nt
Cc1ccc(S(=O)(=O)NC(Cc2cnc[nH]2)C(=O)O)cc1 (stereo unspecified),-25%,12%,2,13µM*,-6%,0
CC(OC(=O)COc1ccc(Nc2ccccc2)cc1)C(=O)N(C)c1ccccc1 (stereo unspecified),22µM*,?,?,35µM*,nt,?
O=C(N/N=C/c1c(O)n(C2CC2)c(=S)[nH]c1=O)c1ccccc1O,45µM*,17%,-83*,40µM*,8%,-85*
O=C1C=CC2C3C(=O)N(c4ccccc4)C(=O)C3C1N2Cc1ccccc1 (stereo unspecified),nt,44%,-12,-3%,nt,2
CCOc1cc2c(cc1OCC)-n1cccc1C(c1ccc(OC)c(OC)c1)NC2 (stereo unspecified),?,2%,-27,?,nt,10
CN1C(=O)C(Cc2ccc3c(c2)OCO3)C(=O)N(C)C1=O,-37%,nt,nt,nt,-2%,nt
Cc1ccc(OCCn2cccc2/C=C2/C(=O)NC(=O)N(Cc3ccco3)C2=O)cc1,-35%,4%,?,-30%,3%,8
COC(=O)C1C=C2c3cccc4[nH]cc(c34)CC2N(C)C1 (stereo unspecified),40µM*,nt,nt,nt,nt,nt
CC(N)C(=O)NC1C2C(=C(O)CC(O)C2O)C(=O)OC1(C)C(Cl)Cl (stereo unspecified),nt,-10%,-1,25µM*,nt,0
CCCCN1C(=O)/C(=C/c2ccc(N3CCCCCC3)cc2)C(=O)NC1=S,?,nt,nt,nt,1%,nt
Cc1ccc(NC(=O)Cn2c(=O)cc(-c3ccccc3)c3c(C)nn(C)c32)c(Cl)c1,0%,50%,nt,-19%,6%,nt
ClCC(Cl)CCl,nt,nt,nt,nt,6%,nt
O=C1NC(=O)c2c1c1c3ccccc3n3c1c1c2c2ccccc2n1C1CCC3O1,nt,nt,nt,nt,0%,nt
CN1CCN(c2ccc(N)cc2Cl)CC1,?,28µM*,-21,?,5%,nt
C[C@@H]1C(=O)O[C@H]2C[C@@]34[C@H]5C[C@@H](C(C)(C)C)[C@]36[C@@H](OC(=O)[C@@H]6O)O[C@@]4(C(=O)O5)[C@]21O,8%,30%,0,-3%,nt,12
Cc1ccc(N2C(=O)NC(=O)/C(=C/c3ccc(OC(=O)c4cccs4)cc3)C2=O)cc1,8%,43%,?,89µM*,nt,-8
SMILES,BAZ2B inh,HP1b chromo inh,Six1-Eya2 blk,JMJD2A Tudor inh,TDP1 block,CtBP-E1A inh
CC1CCc2cc(F)cc3c(=O)c(C(=O)O)cn1c23 (stereo unspecified),56µM*,-2%,0,?,7%,4
CC1CCN(C(CC(=O)c2ccccc2)C(=O)c2ccccc2)CC1 (stereo unspecified),nt,?,10,20µM*,nt,0
Brc1cccc(CNCCc2ccc3c(c2)OCO3)c1,56µM*,-34%,1,22µM*,nt,nt
O=C(N/N=C/c1c(O)n(Cc2ccc(F)cc2)c(=O)[nH]c1=O)c1ccccc1,79µM*,41%,-74*,?,7%,-81*
Fc1ccc(CNCCc2ccccc2)cc1,nt,?,0,22µM*,-5%,-14
CN(C)[C@@H]1C(=O)C(C(N)=O)=C(O)[C@]2(O)C(=O)C3=C(O)c4c(O)ccc(Cl)c4[C@](C)(O)[C@H]3C[C@@H]12,nt,nt,nt,nt,-11%[56.1 µM],nt
O=[N+]([O-])c1cccc(CN2CCN(Cc3ccc(Cl)cc3)CC2)c1,20µM*,?,-24,0.79µM*,-3%,-10
Cc1cccc(CN2CCc3nc(N4CCN(c5ccccn5)CC4)ncc3C2)c1,50µM*,6%,nt,79µM*,-1%,nt
COc1ccc(CCNCc2c(OC)ccc3ccccc23)cc1,35µM*,?,-7,22µM*,nt,nt
Cc1[nH]c2ccccc2c1CCNCc1cccnc1,?,24%,-7,-31%,6%,-1
O=C1NC(=O)N(Cc2ccco2)C(=O)/C1=C/C=C/c1ccco1,32µM*,11µM*,?,35µM*,nt,-5
O=C(CCN1CCOCC1)Nc1ccc(Br)cc1C(=O)c1ccccc1,-31%,33%,-74*,-26%,nt,-85*
O=C(Nc1ccc2nc(-c3cccs3)c(-c3cccs3)nc2c1)N1CCCCC1,nt,57%,nt,13%,-5%,nt
COc1ccccc1N1C(=O)NC(=O)/C(=C/c2ccc3c(c2)Cc2ccccc2-3)C1=O,50µM*,60%,7,79µM*,nt,0
CC1Oc2cc3c(-c4c(O)cc(O)c5c(O)c6c(cc45)OC(C)C(C)C6=O)c(O)cc(O)c3c(O)c2C(=O)C1C (stereo unspecified),32µM*,?,-26,45µM*,8%,-18
CN(C(=O)Cc1ccc(Cl)c(Cl)c1)C(CN1CCCC1)c1cccc(N=C=S)c1 (stereo unspecified),nt,nt,nt,nt,16%,nt
Cc1nn(-c2ccccc2)c2c1C(c1ccc(F)cc1F)C(C#N)=C(N)O2 (stereo unspecified),?,0%,-4,-36%,-2%,-1
O=[N+]([O-])c1ccc(Nc2ccccc2)cc1,13%,53%,4,-3%,4%,-7
CSc1ccc(C(=O)C2CCCN(Cc3cc4ccccc4[nH]3)C2)cc1 (stereo unspecified),20µM*,?,-16,11µM*,4%,0
COc1ccc(NC2Oc3cc4c(cc3C(c3cc(OC)c(OC)c(OC)c3)C2C)OCO4)cc1 (stereo unspecified),nt,?,-16,56µM*,nt,?
CCN1C(=O)/C(=C/c2ccc3c(c2)CCN3CCCCl)C(=O)NC1=S,40µM*,?,-20,35µM*,6%,0
Cc1cccc(N2C(=O)NC(=O)/C(=C/c3ccc([N+](=O)[O-])o3)C2=O)c1,22µM*,?,?,20µM*,nt,-22
COc1ccc2[nH]cc(CCN)c2c1,?,-31%,-13,50µM*,11%[56.1 µM],-13
C=CCn1c(CSc2ccccc2[N+](=O)[O-])n[nH]c1=S,40µM*,?,-23,8.9µM*,nt,-15
[O-][Cl+2]([O-])O,nt,nt,nt,nt,12%,nt
